Reference: the supplement of paper PMC6897291

System: U-2932
Assay: growth inhibition by drug alone (1 - RLU/untreated control) (fraction); higher = stronger inhibition
Conditions: 177Lu-lilotomab satetraxetan 0 ug/ml
Procedure: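 U-2932 ABC-DLBCL cells were pretreated or not for 18 h with 1 ug/ml 177Lu-lilotomab satetraxetan (600 MBq/mg), washed and seeded (3000 cells/well) on 384-well plates pre-printed with the Selleck Cambridge Cancer Compound library. Viability was read by RealTime-Glo luminescence on days 3-6 after seeding. Effect = 1 - RLU/mean RLU of the 48 untreated no-drug control wells per plate; Bliss score = (M-E)/(1-Fa), with E the expected Bliss-additive effect.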

Compound | growth inhibition by drug alone (10 nM, time (day): 3) | growth inhibition by drug alone (10 nM, time (day): 4) | growth inhibition by drug alone (10 nM, time (day): 5) | growth inhibition by drug alone (10 nM, time (day): 6) | growth inhibition by drug alone (1000 nM, time (day): 3) | growth inhibition by drug alone (1000 nM, time (day): 4) | growth inhibition by drug alone (1000 nM, time (day): 5) | growth inhibition by drug alone (1000 nM, time (day): 6)
Cn1cc(C2=C(c3cn(C4CCN(Cc5ccccn5)CC4)c4ccccc34)C(=O)NC2=O)c2ccccc21 | -0.0338 | -0.0583 | -0.0539 | 0.0229 | -0.144 | -0.131 | -0.13 | -0.0775
O=C(O)c1nn(Cc2ccc(Cl)cc2Cl)c2ccccc12 [Lonidamine] | 0.129 | 0.0861 | 0.00199 | -0.13 | 0.0943 | 0.0942 | -0.0767 | -0.0595
N.N.[Cl][Pt][Cl] [Cisplatin] | 0.0383 | 0.00908 | -0.0126 | 0.00453 | -0.0314 | -0.0428 | -0.0416 | 0.0312
CC[C@@H](C(=O)[C@@H](C)[C@@H](O)[C@H](C)[C@@H]1O[C@@H]([C@@H](CC)C(=O)O)CC[C@@H]1C)[C@H]1O[C@]2(C=C[C@@H](O)[C@]3(CC[C@@](C)([C@H]4CC[C@](O)(CC)[C@H](C)O4)O3)O2)[C@H](C)C[C@@H]1C [Salinomycin (Procoxacin)] | 0.136 | 0.115 | 0.00536 | -0.0492 | 0.311 | 0.423 | 0.542 | 0.721
CN(C)CCN(C)CCc1ccc(Cl)c(Cl)c1 | -0.0253 | -0.0155 | 0.000169 | 0.0547 | -0.0569 | -0.0395 | -0.0761 | -0.214
